# Shown are actives, neighbours in structure and some others; about 1.5% of the full set was active somewhere.
# FBPA coupling cs: inhibits coupling enzyme system, counter-screen for aldolase hits | coupling enzyme system counterscreen, AmpLite Red fluorescence | activity change, negative = inhibition, % at 58.2 µM, hits read low | 290,000 compounds, 0.67% hits | AID 2472; in the data active means activity change below about -30%
#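 Counterscreen of the coupled detection system alone, without aldolase: glyceraldehyde-3-phosphate coupling enzymes plus AmpLite Red readout. Compounds at 57.5 uM final, 10 min RT preincubation, 20 min RT reaction, fluorescence 525/598 nm.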
# Eya2 phos inh: blocks the phosphatase activity of human Eya2; O00167; 330,000 compounds, 0.006% hits; recombinant Eya2, OMFP fluorescence dephosphorylation (OMFP is methylfluorescein phosphate); Potency, µM (series often up to 76.9 µM), actives largely listed as inhibitors
# Target sequence (O00167 whole entry, looked up): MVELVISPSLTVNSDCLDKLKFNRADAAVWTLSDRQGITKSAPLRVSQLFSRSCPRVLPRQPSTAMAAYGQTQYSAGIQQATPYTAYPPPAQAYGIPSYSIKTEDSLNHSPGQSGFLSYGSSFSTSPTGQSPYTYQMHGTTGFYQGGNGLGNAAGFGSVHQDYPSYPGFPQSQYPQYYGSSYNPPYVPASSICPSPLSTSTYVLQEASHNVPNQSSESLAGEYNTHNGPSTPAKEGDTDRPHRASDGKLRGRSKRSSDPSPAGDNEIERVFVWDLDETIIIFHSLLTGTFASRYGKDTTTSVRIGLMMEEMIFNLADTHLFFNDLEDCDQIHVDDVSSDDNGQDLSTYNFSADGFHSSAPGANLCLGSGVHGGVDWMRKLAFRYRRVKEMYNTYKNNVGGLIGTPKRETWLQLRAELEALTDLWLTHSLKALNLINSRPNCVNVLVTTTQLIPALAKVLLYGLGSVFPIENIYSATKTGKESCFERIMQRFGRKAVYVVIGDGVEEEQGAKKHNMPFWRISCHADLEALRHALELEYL
#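 Eya2 (0.2 uM) preincubated 10 min at ambient with compound, then OMFP substrate added at 50 uM; 10 min reaction in 50 mM HEPES pH 7.5, 50 mM NaCl, 5 uM MgCl2, 0.05% BSA, 1 mM DTT. Fluorescence read at Ex 485/Em 525 nm.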
# TrxR1 inh: inhibitors of rat thioredoxin reductase 1. O89049. Potency, µM (highest dose often 114 µM), hits mostly inhibitors. AID 588453. recombinant rTrxR1, NADPH fluorescence consumption, selenite substrate. 390,000 compounds, 1% hits; further: nearly all actives have a fitted effect of over 65% in size
#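 Rat TrxR1 (90 nM in the dispensed reagent) was pre-reduced with 400 uM NADPH for 5 min at room temperature, then incubated with compound for 15 min. After 400 uM selenite was added, NADPH fluorescence (Ex 340/Em 450 nm) was followed for 8 min.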
# TrxR1 substrate: rat thioredoxin reductase 1 substrate activity; Potency, µM (highest dose often 114 µM); 390,000 compounds, 0.01% hits; AID 588456; purified TrxR1 substrate turnover, NADPH consumption readout; further: nearly all actives have a fitted effect of over 50% in size
#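 Rat TrxR1, dispensed at 90 nM, was prereduced with 400 uM NADPH (final) for 5 min at ~22 deg C, then incubated with compound 15 min before 400 uM selenite. A first-read NADPH fluorescence drop versus no-compound background flagged substrates.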
# mIDH1 inhibitor: inhibitors of human mutant IDH1 R132H | O75874 | IDH1-R132H enzyme, NADPH consumption, diaphorase/resazurin fluorescence | Potency, µM (doses to about 76.6 µM), actives largely listed as inhibitors | 390,000 compounds, 0.093% hits | AID 602179; further: nearly all actives have a fitted effect of over 65% in size
#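 IDH1-R132H (0.5 ug/mL dispensed) in pH 7.5 Tris buffer was preincubated 30 min with compound, then given a substrate mix of 0.016 mM NADPH and 2 mM alpha-KG for 80 min at room temperature; remaining NADPH was read by diaphorase/resazurin fluorescence.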
# Resorufin autofl: counter-screen for mutant IDH1 inhibitors: fluorescence interference; 750 tested, under 10 active; shares compounds with mIDH1 inhibitor; Resorufin detection reagent fluorescence interference, cell-free; inhibition of signal, % at 51.2 µM
# WT IDH1 inh: inhibits human wild-type IDH1, mutant selectivity check; shares compounds with mIDH1 inhibitor; WT IDH1 enzyme, NADPH diaphorase/resazurin fluorescence; Potency, µM (highest dose often 115 µM), most hits filed as inhibitors; 750 compounds, 9% hits; further: nearly all actives have a fitted effect of over 55% in size
# mIDH1 confirm: inhibits human mutant IDH1 enzyme in cherrypick confirmation | shares compounds with mIDH1 inhibitor | 750 compounds, 83% hits | IDH1 R132H enzyme, NADPH diaphorase/resazurin fluorescence | AID 624002 | Potency, µM (titrated, usually from 76.6 µM), hits mostly inhibitors; further: nearly all actives have a fitted effect of over 50% in size
# Numbers stand for hits; i = inactive; ? = inconclusive; nt = no result shown; ! = not confirmed by another sample. Unless noted, the call rests on the fitted dose curve; in most records, active means well fitted curve in the direction sought with a large enough effect; inconclusive means small, poorly fitted or top-dose-only effect, or another doubt; inactive means no such curve, though single readings can be large; an effect the other way counts as inactive or inconclusive.
SMILES,FBPA coupling cs,Eya2 phos inh,TrxR1 inh,TrxR1 substrate,mIDH1 inhibitor,Resorufin autofl,WT IDH1 inh,mIDH1 confirm
C[C@@H]1CCC2[C@](C)(CO)[C@@H](O)CC[C@]2(C)[C@]12CCC(CO)(CCO)O2 (some centres undefined),i,nt,nt,nt,nt,nt,nt,nt
CN(Cc1ccccc1)C(=C(Cl)Cl)/C(=C1/NCCN1C)[N+](=O)[O-],i,i,i,i,i,nt,nt,nt
O=C(C=P(c1ccccc1)(c1ccccc1)c1ccccc1)c1ccccc1-c1ccccc1C(=O)C=P(c1ccccc1)(c1ccccc1)c1ccccc1,nt,nt,?,i,23.3µM,i,?,3.16µM
COc1ccccc1N1C(=O)CC(Sc2nccc(C)n2)C1=O (centres undefined),i,i,i,i,i,nt,nt,nt
O=C(COc1ccccc1/C=C\c1[nH]c(=O)[nH]c(=O)c1[N+](=O)[O-])Nc1ccccc1,i,i,?,i,41.4µM,i,?,39.8µM
COc1cc(C2C3CN(C)CC=C3C(C#N)=C(N)C2(C#N)C#N)ccc1OC(C)C (centres undefined),i,i,?,i,?,i,i,i
COc1ccc(CN2CC[C@H]3C=CC[C@@H](C(=O)N4CCN(c5ccccc5)CC4)[C@H]3C2=O)cc1OC,nt,nt,i,i,nt,nt,nt,nt
COc1cccc(Cn2c(=O)c(-c3ccc(Cl)cc3)nc3cnc(OC)nc32)c1,i,nt,nt,nt,nt,nt,nt,nt
COc1cc2nc(N(C)C)nc(NC3CCN(C)CC3)c2cc1OC,nt,nt,i,i,nt,nt,nt,nt
Nc1c(S(=O)(=O)O)cc(NC(=O)c2ccccc2)c2c1C(=O)c1ccccc1C2=O,i,i,i,i,?,i,28.2µM,14.1µM
O=C1NC[C@@H](Cc2cccc3ccccc23)N(CCCCC2CCCCC2)C1=O,nt,i,i,i,?,i,i,39.8µM
Cc1ccc(Sc2ccc(NC(=O)CCl)cc2)c(C)c1,i,i,?,i,52µM,i,?,45µM
O=c1cc(CN2CCc3ccccc32)nc2sccn12,i,i,i,i,31.6µM,i,?,50.1µM
CC1(C)Oc2ccc3ccc(=O)oc3c2/C(=C/Nc2cccc(O)c2)C1=O,i,i,i,i,?,i,i,40µM
CN1CCCc2cc(C=O)ccc21,i,i,?,i,i,nt,nt,nt
CC1=NN(c2ccccc2)C(=O)/C1=C\C=C1/N(C)c2ccccc2C1(C)C,i,i,i,i,i,nt,nt,nt
S=C(NCCCN(Cc1ccc(Cl)cc1)c1ccc(-c2ccccc2)cn1)NCCCN(Cc1ccc(Cl)cc1)c1ccc(-c2ccccc2)cn1,nt,nt,i,i,nt,nt,nt,nt
O=C(c1ccc2c(=O)n(Cc3ccco3)c(=S)[nH]c2c1)N1CCN(Cc2ccc3c(c2)OCO3)CC1,nt,nt,i,i,nt,nt,nt,nt
CC(C)=CCc1c(O)cc(O)c2c(=O)c3c(CC=C(C)C)c(O)ccc3oc12,nt,nt,i,i,45µM,i,i,40µM
Cc1ccc(S(=O)(=O)Oc2ccc3c(c2)O/C(=C\c2cccnc2)C3=O)cc1,i,i,i,i,?,i,i,25µM
Cc1cc(-n2c(=S)sc3c(=O)n(-c4ccc(F)cc4)c(SCC(=O)O)nc32)ccc1Cl,i,i,i,i,26.1µM,i,?,7.94µM
C[C@@H]1O[C@@H](OC[C@@H]2O[C@H](Oc3c(-c4ccc(O)cc4)oc4cc(O)cc(O)c4c3=O)[C@@H](O)[C@H](O)[C@H]2O)[C@H](O)[C@H](O)[C@H]1O,nt,i,i,i,i,nt,nt,nt
Cc1c([N+](=O)[O-])cnc2ccccc12,nt,nt,i,i,nt,nt,nt,nt
Cc1ccccc1/C=C/C(=O)c1ccc([N+](=O)[O-])o1,nt,i,3.55µM,i,?,i,39.8µM,?
Cc1[nH]c2ccccc2c1/C=C/c1ccnc2ccccc12,nt,nt,i,i,nt,nt,nt,nt
SMILES,FBPA coupling cs,Eya2 phos inh,TrxR1 inh,TrxR1 substrate,mIDH1 inhibitor,Resorufin autofl,WT IDH1 inh,mIDH1 confirm
Cc1ccc(C2C3CSCC=C3C(C#N)=C(N)C2(C#N)C#N)cc1 (centres undefined),i,i,?,i,?,i,i,40µM
Cc1c(NC(=O)OCCNC(=O)Nc2ccccc2)sc(=S)n1C,i,i,i,i,i,nt,nt,nt
Brc1ccc2c(c1)C(c1cccs1)=NNC(c1cccnc1)=N2,i,i,i,i,29.3µM,i,i,22.4µM
CS(=O)(=O)c1ccc(C(=O)OCc2nnc(-c3ccccc3)o2)cc1[N+](=O)[O-],i,i,1µM,i,?,i,i,25.1µM
O=C1c2ccccc2NC(c2ccc(Br)o2)N1O (centres undefined),nt,i,?,i,nt,nt,nt,nt
C=CCN1C=C2C(=O)C(C)(OC(=O)c3ccco3)C(=O)C(C=C)=C2C=C1C1CC1 (centres undefined),i,nt,nt,nt,nt,nt,nt,nt
CCOC(=O)C1CCN(C(c2cccnc2)c2c(NC(=O)c3ccco3)sc(C)c2C)CC1 (centres undefined),i,i,?,i,?,i,i,28µM
O=C(Nc1ccc(S(=O)(=O)N2CCOCC2)cc1)c1ccc2c(c1)S(=O)(=O)c1ccccc1C2=O,i,i,i,i,?,i,i,4µM
CCOC(=O)c1c(NC(=O)/C=C/C(=O)O)sc(C)c1-c1ccc(C)c(C)c1,i,i,i,i,23µM,i,?,45µM
O=C1/C(=C/c2ccncc2)Oc2cc(OS(=O)(=O)c3ccccc3)ccc21,i,i,i,i,46µM,i,?,16µM
Cc1ccc([C@@H]2C3COCC=C3C(C#N)=C(N)C2(C#N)C#N)o1 (some centres undefined),i,i,7.9µM,i,?,i,i,?
c1ccc2c(c1)[nH]c1c(N3CCOCC3)ncnc12,i,i,i,i,i,nt,nt,nt
Cc1cc(C)c(C#N)c(SCc2[nH]nc3c2C(c2ccc(F)cc2)C(C#N)=C(N)O3)n1 (centres undefined),i,i,i,i,?,i,?,31.6µM

# Screening results as filed in PubChem BioAssay.
